Data on nine compounds can be found in PubChem BioAssay (NCI).

This is part of a sample that, as a whole, favours compounds with a hit. Of some 83,000 tested, about 20% had one in any assay.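 Assay: single dose, 48 h. Readout: percent growth (0 = no net growth; negative = cell death). Active: <10.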 Values without a mark were called inactive. The source made the active and inactive calls.

Test systems include DU-145 prostate; K-562 leukemia; MALME-3M melanoma; MDA-MB-231 breast; RXF 393 renal; SF-268 CNS; SF-295 CNS; UACC-257 melanoma; M14 melanoma; HCT-15 colon; HT29 colon; SNB-75 CNS; SNB-19 CNS; PC-3 prostate; SK-MEL-5 melanoma; UACC-62 melanoma; LOX IMVI melanoma; SK-MEL-28 melanoma; SF-539 CNS; U251 CNS.
Common to all, as to experiment: NCI-60 one-dose screen, 48 h (100 = growth as untreated, 0 = no growth, -100 = all killed)
Holding throughout (conditions): 10 µM unless noted

As for `COCCCNc1nc(NC(=O)c2ccc(F)cc2C)cc(-c2cccnc2)n1`, the growth in the test with DU-145 prostate was 110%; in the test on K-562 leukemia it was 104%; in the test on MALME-3M melanoma it was 107%; in the test on MDA-MB-231 breast it was 81.1%; in the test with RXF 393 renal it was 99.5%; with SF-268 CNS, 104%. Further, the growth with SF-295 CNS was 104%; in the test on UACC-257 melanoma it was 84.1%; in the test with M14 melanoma, 103%; with HCT-15 colon, 109%; in the test with HT29 colon it was 105%; with SNB-75 CNS, 91.7%. Also, the growth with SNB-19 CNS is 89.9%; with PC-3 prostate, 95.9%; in the test on SK-MEL-5 melanoma, 104%; in the test on UACC-62 melanoma, 85.7%; in the test on LOX IMVI melanoma, 112%; in the test on SK-MEL-28 melanoma, 107%.
Take `O=C(Nc1cccc2[nH]c(C(F)(F)F)nc12)c1ccc(Br)cc1F`: the growth in the test on DU-145 prostate is 46.8%; with K-562 leukemia, 13%; in the test with MALME-3M melanoma, 17.9%; in the test with MDA-MB-231 breast it was 30.7%; in the test with RXF 393 renal, 51.8%; in the test with SF-268 CNS, 29.1%. In addition, the growth in the test with SF-295 CNS was 35.3%; in the test with UACC-257 melanoma, 40.1%; in the test with M14 melanoma, 48.7%; in the test on HCT-15 colon, 28.5%; in the test on HT29 colon, 61.9%; in the test on SNB-75 CNS, 60.8%. For the same compound, the growth is 29.7% in the test on SNB-19 CNS; -32.8% (active) in the test on SK-MEL-5 melanoma; -1.06% (active) in the test on UACC-62 melanoma; 35.9% in the test with LOX IMVI melanoma; 62.9% in the test on SK-MEL-28 melanoma.
In the case of `COc1cc(/C=N/N(C)C)ccc1O`, the growth was 110% in the test with DU-145 prostate; 101% in the test on K-562 leukemia; 105% in the test with MALME-3M melanoma; 93.1% with MDA-MB-231 breast; 105% in the test with RXF 393 renal; 101% in the test on SF-268 CNS. The growth with SF-295 CNS is 104%; in the test with UACC-257 melanoma, 89.1%; with M14 melanoma, 108%; with HCT-15 colon, 105%; in the test on HT29 colon, 93.8%; in the test with SNB-75 CNS, 103%. Further, the growth with SNB-19 CNS was 99%; in the test on PC-3 prostate, 90%; in the test with SK-MEL-5 melanoma, 99.5%; with UACC-62 melanoma, 90.1%; with LOX IMVI melanoma it was 108%; in the test on SK-MEL-28 melanoma, 114%.
With `CCCCCCCCOC(=O)CC[C@@H](C)[C@H]1CC[C@H]2[C@@H]3[C@H](OC(=O)CCN)C[C@@H]4C[C@H](OC(=O)CCN)CC[C@]4(C)[C@H]3C[C@H](OC(=O)CCN)[C@]12C`, the growth in the test on DU-145 prostate was 74.4%; in the test on K-562 leukemia, -74.5% (active); in the test with MALME-3M melanoma, 67.8%; with MDA-MB-231 breast, 69.3%; with RXF 393 renal, 109%; with SF-268 CNS it was 69.7%. In addition, the growth in the test on SF-539 CNS is 56.3%; with M14 melanoma, 84.4%; with HCT-15 colon it was 102%; with HT29 colon, 39.6%; in the test with SNB-75 CNS it was 63.9%; with SNB-19 CNS, 116%. The growth is 87.3% in the test with PC-3 prostate; 97% in the test on SK-MEL-5 melanoma; 104% with UACC-62 melanoma; 63.2% with LOX IMVI melanoma; 58.4% with SK-MEL-28 melanoma.
For the compound `CC(=O)N1CC(Nc2ccc(OC(F)(F)F)cc2)=CC1=O`, the growth in the test with DU-145 prostate is 27%; with K-562 leukemia, 8.54% (active); in the test on MALME-3M melanoma, 55.7%; with MDA-MB-231 breast, 55%; in the test on RXF 393 renal, 39.6%; in the test with SF-268 CNS it was 59.8%. Moreover, the growth with SF-295 CNS was 14.7%; with UACC-257 melanoma, 46.6%; in the test on HCT-15 colon it was 30.8%; in the test on HT29 colon it was 7.79% (active); in the test with SNB-75 CNS, 9.15% (active); in the test with SNB-19 CNS, 42.3%. The growth in the test on U251 CNS is 28.6%; with PC-3 prostate, 30.6%; in the test with SK-MEL-5 melanoma it was 21.2%; in the test on UACC-62 melanoma, 39.1%; in the test on LOX IMVI melanoma, 43.7%; in the test on SK-MEL-28 melanoma, 56.5%.
With `C=C1CCC2C3(C)COC(c4ccc(OC)cc4Br)OC3CCC2(C)C1/C=C/C1=CCOC1=O` (stereo not drawn), the growth in the test on DU-145 prostate is 86.6%; with K-562 leukemia, 31.1%; with MALME-3M melanoma it was 93.9%; in the test with MDA-MB-231 breast it was 78.7%; in the test with RXF 393 renal it was 90%; in the test with SF-268 CNS it was 89%. Moreover, the growth with SF-295 CNS is 60.6%; in the test with UACC-257 melanoma, 58.3%; in the test on HCT-15 colon, 65.7%; in the test on HT29 colon it was 75.6%; in the test on SNB-75 CNS, 82.3%; with SNB-19 CNS, 97.4%. In addition, the growth in the test on U251 CNS is 74.7%; with PC-3 prostate, 47.7%; in the test with SK-MEL-5 melanoma, 45.3%; in the test on UACC-62 melanoma it was 61.9%; with LOX IMVI melanoma, 71.1%; in the test on SK-MEL-28 melanoma it was 80.2%.
On to `COc1ccc(/C=c2/c(=O)[nH]c3nc4sc(C)c(C)c4c(=O)n23)cc1`, for which the growth in the test on DU-145 prostate is 92.6%; in the test on K-562 leukemia it was 81.6%; in the test on MALME-3M melanoma, 92.6%; with MDA-MB-231 breast, 97.3%; in the test with RXF 393 renal, 93.7%; in the test on SF-268 CNS, 88.5%. The growth was 92.8% in the test on SF-539 CNS; 96.2% with M14 melanoma; 73.2% in the test on HCT-15 colon; 88.1% in the test on HT29 colon; 93.2% with SNB-75 CNS; 88.4% in the test on SNB-19 CNS. Also, the growth in the test with PC-3 prostate is 91%; in the test on SK-MEL-5 melanoma, 90.8%; in the test with UACC-62 melanoma it was 80.4%; in the test with LOX IMVI melanoma it was 91.1%; in the test on SK-MEL-28 melanoma, 102%.
As to `CS(=O)(=O)c1c(Nc2ccccc2)n[nH]c1N`, the growth in the test with DU-145 prostate is 115%; in the test with K-562 leukemia, 93.2%; in the test with MALME-3M melanoma, 124%; in the test with MDA-MB-231 breast, 103%; in the test with RXF 393 renal it was 114%; in the test with SF-268 CNS, 111%. Further, the growth is 126% with SF-295 CNS; 105% in the test with UACC-257 melanoma; 113% in the test with M14 melanoma; 101% in the test with HCT-15 colon; 97.3% in the test with HT29 colon; 114% in the test with SNB-75 CNS. Also, the growth with SNB-19 CNS is 91.1%; in the test with PC-3 prostate, 82.5%; in the test on SK-MEL-5 melanoma it was 101%; in the test on UACC-62 melanoma it was 92.4%; in the test with LOX IMVI melanoma, 89.8%; in the test on SK-MEL-28 melanoma it was 106%.
As for `CCC(C)[C@@H]1NC(=O)[C@@H]2CCCN2C(=O)[C@H](Cc2ccccc2)NC(=O)[C@@H]2CCCN2C(=O)[C@H](Cc2ccccc2)NC(=O)[C@@H]2CCCN2C(=O)[C@H](Cc2ccccc2)NC1=O` (stereo partly drawn), the growth with DU-145 prostate was 118%; with K-562 leukemia it was 91.5%; in the test on MALME-3M melanoma, 126%; in the test with MDA-MB-231 breast it was 104%; in the test with RXF 393 renal, 111%; in the test with SF-268 CNS it was 119%. In addition, the growth in the test with SF-539 CNS was 109%; with M14 melanoma, 105%; in the test on HCT-15 colon it was 103%; with HT29 colon, 113%; with SNB-75 CNS it was 76.7%; with SNB-19 CNS, 103%. The growth was 90.7% in the test on PC-3 prostate; 100% in the test on SK-MEL-5 melanoma; 99.9% with UACC-62 melanoma; 103% with LOX IMVI melanoma; 95% in the test on SK-MEL-28 melanoma.
